Measured values reported in article PMC7826789 (International Journal of Molecular Sciences, 2021).

What was measured:
Details in all cases: Compound Concentration (nM):1000
[1] = system: WEE1
[2] = system: WEE2
[3] = system: WNK1
[4] = system: WNK2
[5] = system: WNK3
[6] = system: WNK4
[7] = system: T1, YANK1
T1 construct: gene STK32A

[8] = system: T2, YANK2
T2 construct: gene STK32B

[9] = system: T3, YANK3
T3 construct: gene STK32C

[10] = system: T4, YES
T4 construct: gene YES1
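Also: KINOMEscan scanMAX binding as percent activity remaining versus control; lower means stronger binding.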

| Structure (SMILES) | Percent Control [1] [%] | Percent Control [2] [%] | Percent Control [3] [%] | Percent Control [4] [%] | Percent Control [5] [%] | Percent Control [6] [%] | Percent Control [7] [%] | Percent Control [8] [%] | Percent Control [9] [%] | Percent Control [10] [%] |
| --- | --- | --- | --- | --- | --- | --- | --- | --- | --- | --- |
| COC(=O)Nc1nc2ccc(Oc3ccc(NC(=O)Nc4cc(C(F)(F)F)ccc4F)cc3)cc2s1.Cl [GW693917A] | 87 | 100 | 76 | 100 | 100 | 67 | 100 | 100 | 94 | 51 |
| CCn1c(-c2nonc2N)nc2c(C#CC(C)(C)O)nc(OCCNC)cc21.Cl [GSK949675] | 92 | 100 | 100 | 100 | 100 | 51 | 87 | 89 | 100 | 100 |
| COc1cccc(-n2ncc3c(N/N=C/c4ccncc4)ncnc32)c1 [GW784752X] | 100 | 89 | 98 | 100 | 100 | 100 | 100 | 88 | 100 | 87 |
| COc1ccc(COc2ccc(Cc3cnc(N)nc3N)cc2OC)cc1 [GW632580X] | 98 | 83 | 98 | 84 | 92 | 82 | 100 | 100 | 100 | 82 |
| NS(=O)(=O)c1ccc(N/N=C2\C(=O)Nc3ccc(Cl)cc32)cc1 [GW280670X] | 100 | 100 | 99 | 100 | 100 | 100 | 100 | 100 | 100 | 100 |
| CC1=C(C(=O)Nc2ccc3[nH]ncc3c2)C(c2ccc3ccccc3c2)CC(=O)N1 (stereo not shown) [GSK270822A] | 93 | 62 | 92 | 85 | 86 | 76 | 83 | 88 | 96 | 68 |
| COc1ccc2[nH]c3c4[nH]c5ccc(OC)cc5c4c4c(c3c2c1)C(=O)NC4=O [GW296115X] | 53 | 87 | 91 | 66 | 92 | 88 | 69 | 97 | 84 | 73 |
| CCc1ccc(Oc2nccc(-c3c(-c4ccc(F)cc4)ncn3C3CCNCC3)n2)cc1 [SB-242719] | 100 | 100 | 80 | 97 | 89 | 67 | 8.8 | 13 | 32 | 78 |
| Cl.O=C(Nc1ccc(Oc2ccc3[nH]c(NC(=O)c4ccco4)nc3c2)cc1)Nc1cc(C(F)(F)F)ccc1F [GW683134A] | 100 | 100 | 90 | 100 | 100 | 100 | 82 | 100 | 100 | 61 |
| COc1cccc(-c2c[nH]c3c(N/N=C/c4ccncc4)ncnc23)c1 [GW814408X] | 100 | 98 | 96 | 75 | 99 | 100 | 90 | 100 | 100 | 61 |
| COc1ccc2cc(-c3c(-c4ccncc4)nc(-c4ccc(S(C)(=O)=O)cc4C)n3C)ccc2c1 [SB-633825] | 86 | 53 | 97 | 78 | 92 | 72 | 41 | 26 | 70 | 46 |
| O=C(Nc1n[nH]c2nc(-c3ccc(O)cc3)c(Br)cc12)C1CC1 [SB-725317] | 100 | 100 | 84 | 98 | 100 | 98 | 100 | 100 | 100 | 100 |
| CN1CCN(C(=O)c2ccc(NC(=O)Nc3ccc(N(C)c4ccnc(Nc5ccc(CS(C)(=O)=O)cc5)n4)cc3)cc2)CC1.Cl [GW830263A] | 100 | 99 | 94 | 67 | 93 | 100 | 68 | 100 | 100 | 96 |
| COc1ccc2c(-c3ccnc(Nc4cccc(OC(F)(F)F)c4)n3)cnn2n1 [GW810372X] | 100 | 100 | 100 | 61 | 90 | 100 | 100 | 100 | 100 | 100 |
| Cl.O=S1CCN(Cc2ccc(-c3ccc4ncnc(Nc5ccc(OCc6ccccc6)c(F)c5)c4c3)o2)CC1 [GW576924A] | 100 | 100 | 100 | 100 | 100 | 100 | 100 | 100 | 100 | 100 |
| Nc1ncnc2occ(-c3ccc(NC(=O)Nc4cc(C(F)(F)F)ccc4F)cc3)c12 [GW770249X] | 100 | 100 | 96 | 100 | 100 | 100 | 99 | 100 | 100 | 98 |
| COc1cc(/C=N/Nc2ncnc3[nH]ncc23)ccc1O [GW578748X] | 100 | 80 | 100 | 70 | 64 | 100 | 100 | 100 | 100 | 87 |
| Cl.c1ccc(Cc2nc3ccc(Nc4ncnc5ccccc45)cc3[nH]2)cc1 [GR269666A] | 100 | 100 | 100 | 100 | 100 | 100 | 100 | 100 | 100 | 100 |
| NS(=O)(=O)c1ccc(N/N=C2\C(=O)Nc3ccc(-c4cnco4)cc32)cc1 [GW276655] | 88 | 72 | 87 | 100 | 56 | 100 | 56 | 100 | 63 | 69 |
| CCS(=O)(=O)c1ccc(OC)c(Nc2ncc(-c3cccc(OC)c3)o2)c1 [GW580509X] | 100 | 100 | 99 | 100 | 100 | 100 | 100 | 100 | 100 | 74 |

| Structure (SMILES) | Percent Control [1] [%] | Percent Control [2] [%] | Percent Control [3] [%] | Percent Control [4] [%] | Percent Control [5] [%] | Percent Control [6] [%] | Percent Control [7] [%] | Percent Control [8] [%] | Percent Control [9] [%] | Percent Control [10] [%] |
| --- | --- | --- | --- | --- | --- | --- | --- | --- | --- | --- |
| CN(C)c1cc2c(Nc3ccc4c(cnn4Cc4ccccc4)c3)ncnc2cn1 [GW282974X] | 83 | 72 | 100 | 100 | 100 | 91 | 100 | 100 | 100 | 67 |
| NS(=O)(=O)c1ccc(N/N=C2\C(=O)Nc3ccc(C(=O)NCCc4c[nH]cn4)cc32)cc1 [GW300660X] | 100 | 100 | 100 | 100 | 95 | 100 | 100 | 100 | 100 | 100 |
| CCS(=O)(=O)c1ccc(OC)c(Nc2ncc(-c3cccc(F)c3)o2)c1 [GW621970X] | 100 | 100 | 90 | 100 | 97 | 100 | 100 | 100 | 100 | 43 |
| O=C1Nc2ccc(C(=O)c3ccco3)cc2C1=Cc1cc(Cl)c(O)c(Cl)c1 [GW406108X] | 100 | 100 | 89 | 100 | 93 | 100 | 100 | 100 | 100 | 100 |
| COc1cc2ncnc(Nc3ccc4c(cnn4Cc4ccccc4)c3)c2cc1OC.Cl [GW282449A] | 100 | 100 | 94 | 100 | 100 | 100 | 100 | 100 | 100 | 67 |
| C/C(Nc1ccc(S(N)(=O)=O)cc1)=C1/C(=O)Nc2ccccc21 [GW335962X] | 100 | 95 | 90 | 93 | 100 | 100 | 100 | 100 | 88 | 100 |
| COc1cc2ncn(-c3cc(O[C@H](C)c4ccccc4Cl)c(C(N)=O)s3)c2cc1OC [GSK237701A] | 100 | 76 | 2.9 | 6.1 | 0.8 | 11 | 91 | 100 | 92 | 87 |
| NS(=O)(=O)c1ccc(N/N=C2\C(=O)Nc3ccc(C(=O)NCc4ccncc4)cc32)cc1 [GW300657X] | 93 | 59 | 92 | 78 | 95 | 73 | 100 | 100 | 100 | 100 |
| COc1cc(N2CCN(C(C)C)CC2)ccc1Nc1nc(Nc2ccc(F)cc2C(=O)NC[C@@H](O)CO)c2cc[nH]c2n1 [GSK1392956A] | 96 | 100 | 92 | 100 | 100 | 69 | 100 | 100 | 100 | 99 |
| Cc1cc(O)cc(C)c1/C=C/c1cncc(C(N)=O)c1 [GW435821X] | 100 | 100 | 100 | 100 | 93 | 100 | 100 | 100 | 100 | 100 |
| COc1cc(C)c(N(C)C(=O)CN(C)C)cc1Nc1nc(Nc2cccc(F)c2C(N)=O)c2cc[nH]c2n1 [GSK2219385] | 100 | 90 | 100 | 100 | 100 | 81 | 87 | 100 | 85 | 96 |
| NS(=O)(=O)c1ccc(Nc2ncc(-c3ccccc3)o2)cc1 [GW572399X] | 100 | 100 | 89 | 100 | 100 | 100 | 100 | 100 | 100 | 100 |
| COc1cc(C=NNc2ncnc3c2cnn3-c2ccccc2)ccc1O [GW513184X] | 96 | 100 | 97 | 100 | 100 | 100 | 89 | 100 | 100 | 74 |
| Cl.O=C(O[C@H]1CN[C@H](C#Cc2cc3ncnc(Nc4ccc5c(cnn5Cc5ccccc5)c4)c3s2)C1)N1CCOCC1 [GSK200398A] | 89 | 96 | 80 | 94 | 100 | 95 | 100 | 100 | 100 | 98 |
| C[C@@H](Oc1cc(-n2cnc3ccc(OC4CCN(C)CC4)cc32)sc1C(N)=O)c1ccccc1Cl [GSK579289A] | 40 | 87 | 32 | 7.1 | 26 | 2.7 | 77 | 100 | 100 | 87 |
| CN(C)CCNC(=O)Nc1ccc(N(C)c2ccnc(Nc3ccc(CS(C)(=O)=O)cc3)n2)cc1.Cl [GW830900A] | 94 | 88 | 92 | 64 | 99 | 100 | 68 | 100 | 100 | 77 |
| CC(C)COC(=O)c1ccc2c(c1)/C(=C/Nc1ccc(S(N)(=O)=O)cc1)C(=O)N2 [GW416981X] | 100 | 100 | 100 | 100 | 100 | 100 | 100 | 100 | 100 | 100 |
| CC1=C(C(=O)Nc2ccc3[nH]ncc3c2)C(c2ccc(Cl)c(Cl)c2)CC(=O)N1 (stereo not shown) [GSK299115A] | 84 | 73 | 95 | 100 | 69 | 82 | 93 | 82 | 99 | 81 |
| COc1ccccc1-c1cc(/C=C2\C(=O)Nc3ncc(Br)cc32)cc(Br)c1O [GW442130X] | 100 | 100 | 100 | 100 | 98 | 100 | 92 | 94 | 100 | 100 |
| Cl.O=C(Nc1ccc(Oc2ccc3[nH]c(NC(=O)c4ccccc4)nc3c2)cc1)Nc1cc(C(F)(F)F)ccc1F [GW709042A] | 100 | 100 | 91 | 100 | 88 | 100 | 88 | 100 | 100 | 100 |
